Potency and affinity values are given separately. Calls of active or inactive are those of the source.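 How the source made its calls: active means compounds lowering the cell viability signal, with fitted half-maximal dose at most ten times the top valid dose; inconclusive means flat partial drop of 30 to 70 percent, or poor fit; inactive means flat near zero, weak potency, or rising signal.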

This note sets out measurements from PubChem BioAssay AID488933 (Broad Institute, 2010).

The nature of the assay: mammalian cell toxicity, NIH-3T3 fibroblasts, dose response, cytotoxicity control for reversing antifungal drug resistance, Alamar Blue, dry powder, set 3 (AID 488933). Particulars: NIH-3T3 viability with fluconazole, 48 h; series mostly up to 26 µM.
Regarding `O=C(c1cccc(Cl)c1)N1CCN(c2ccccn2)CC1`, the result was inactive.
Take `Cc1ccc(N2CCN(C(=O)c3ccc(Cl)cc3)CC2)nn1`: the result was inactive.
Turning to `Cc1ccc(N2CCN(C(=O)c3ccc(Cl)cc3)CC2)nc1`, the result was inactive.
For the compound `O=C(c1ccc(Cl)cc1)N1CCN(c2nc3ccccc3s2)CC1`, the outcome was inactive.
The result for `O=C(c1ccc(Cl)cc1)N1CCN(c2cnccn2)CC1` reads “inactive”; that for `O=C(c1ccc(Cl)cc1)N1CCN(c2cccc(C(F)(F)F)n2)CC1`, “inactive”.
The result for `Cc1ccnc(N2CCN(C(=O)c3ccc(Cl)cc3)CC2)c1` reads “inactive”; that for `O=C(c1ccc(Cl)cc1)N1CCN(c2nccs2)CC1`, “inactive”; that for `Cn1ccnc1N1CCN(C(=O)c2ccc(Cl)cc2)CC1`, “inactive”.
With `O=C(c1ccccc1Cl)N1CCN(c2ccccn2)CC1` the entry was “inactive”.
On to `CCCCC(=O)N1CCN(c2ccccn2)CC1`, for which the outcome was inactive.
The result for `CC(C)C(=O)N1CCN(c2ccccn2)CC1` reads “inactive”; that for `O=C(C1CCCCC1)N1CCN(c2ccccn2)CC1`, “inactive”.
Regarding `COCCC(=O)N1CCN(c2ccccn2)CC1`, the result was inactive.
With `Cc1ccc(C(=O)N2CCN(c3ccccn3)CC2)cc1` the entry was “inactive”; with `N#Cc1cccnc1N1CCN(C(=O)c2ccc(Cl)cc2)CC1`, “inactive”; with `COc1cccnc1N1CCN(C(=O)c2ccc(Cl)cc2)CC1`, “inactive”.
With `COc1ccc(C(=O)N2CCN(c3ccccn3)CC2)cc1` the entry was “inactive”.
The result for `O=C(c1ccc(Cl)cc1)N1CCN(c2ccc(C(F)(F)F)cn2)CC1` reads “inactive”; that for `CC(C)C(=O)N1CCN(c2ccnc3cc(Cl)ccc23)CC1`, “inactive”.
`N#Cc1ccc(C(=O)N2CCN(c3ccccn3)CC2)cc1`: the outcome was inactive.
With `O=C(c1ccc(F)cc1)N1CCN(c2ccccn2)CC1`, the outcome was inactive.
In the case of `Cc1cccc(N2CCN(C(=O)c3ccc(Cl)cc3)CC2)n1`, the result was inactive.
With `O=C(c1ccc(Cl)cc1)N1CCN(c2ncccn2)CC1` the entry was “inactive”; with `O=C(c1ccc(Cl)cc1)N1CCN(c2nc3ccccc3o2)CC1`, “inactive”.
With `c1ccc(N2CCNCC2)nc1` the entry was “inactive”; with `O=C(c1ccc(Cl)cc1)N1CCN(c2ncccc2C(F)(F)F)CC1`, “inactive”.
